These results are taken from PubChem BioAssay (Tox21).

A short description of experiment [1]: qHTS assay to identify small molecule antagonists of the estrogen related receptor (ERR) signaling pathway from Tox21 library - cell viability counter screen (AID 1224834). Also: nearly all actives have a fitted effect of over 30% in size. Also: potency is read from the fitted curve at half-maximal effect. In outline: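 After 17.5 h of compound exposure at 37 C, ERR cells are incubated with CellTiter-Fluor for 30 min and fluorescence intensity serves as the viability measure.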
(qHTS replaces the single test concentration by a dilution series.)

In experiment [2] the target is Luciferin 4-monooxygenase (Photinus pyralis) (UniProt P08659). Briefly: qHTS assay to identify small molecule inhibitors of firefly luciferase (AID 1224835). Also: nearly all actives have a fitted effect of over 25% in size. Also: potency is read from the fitted curve at half-maximal effect. In outline:
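Biochemical qHTS: compounds run as interplate titrations against purified firefly enzyme, with D-luciferin and ATP each at its KM concentration. Light output recorded by CCD imaging.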

The target in experiment [3] is Nuclear receptor subfamily 1 group I member 3 (Homo sapiens) (UniProt Q14994). Briefly: qHTS assay to identify small molecule antagonists of the constitutive androstane receptor (CAR) signaling pathway (AID 1224838). Also: nearly all actives have a fitted effect of over 40% in size. Also: potency is read from the fitted curve at half-maximal effect. In outline: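 Cell line: HepG2 double-stable for hCAR and CYP2B6-2.2kb reporter. Agonist: CITCO, 50 nM final. Compounds: 15 concentrations, 24 h, 37 C. Detection: ONE-Glo luminescence.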
Nuclear receptor subfamily 1 group I member 3 (Homo sapiens), sequence (Q14994 whole entry, looked up): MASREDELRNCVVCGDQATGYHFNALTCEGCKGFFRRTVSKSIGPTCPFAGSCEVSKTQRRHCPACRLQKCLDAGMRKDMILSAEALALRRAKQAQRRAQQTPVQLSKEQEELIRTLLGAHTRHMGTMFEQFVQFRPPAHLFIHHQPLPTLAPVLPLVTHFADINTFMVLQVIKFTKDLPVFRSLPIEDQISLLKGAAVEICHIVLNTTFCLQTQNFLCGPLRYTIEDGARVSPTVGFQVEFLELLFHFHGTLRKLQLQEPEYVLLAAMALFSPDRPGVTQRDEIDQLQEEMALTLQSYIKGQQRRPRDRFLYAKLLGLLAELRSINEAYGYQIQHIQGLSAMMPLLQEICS

The target is the same in experiment [4]. Briefly: qHTS assay to identify small molecule agonists of the constitutive androstane receptor (CAR) signaling pathway (AID 1224839). Also: nearly all actives have a fitted effect of over 15% in size. The method, boiled down: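 HepG2 cells stably expressing hCAR and a CYP2B6-2.2kb luciferase reporter were treated with compounds at 15 concentrations plus 0.75 uM PK11195 (final) for 24 h at 37 C; luminescence was read after ONE-Glo addition.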

Experiment [5] is described as follows: qHTS assay to identify small molecule antagonists of the estrogen related receptor signaling pathway with the pleiotropic PPARgamma coactivator (PGC) from Tox21 10K library - cell viability counter screen (AID 1224840; active = well fitted cell-killing curve with a large enough effect in the repeat runs, not every such curve was filed as active; also: nearly all actives have a fitted effect of over 40% in size; also: potency is read from the fitted curve at half-maximal effect). In outline: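 Following seeding of 2,000 PGC/ERR cells/well and 6 hours' incubation, test compounds were delivered in DMSO. The plates then sat 17.5 hours at 37 C before a fluorogenic live-cell protease reagent (CellTiter-Fluor) was read after 30 min.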

Experiment [6] concerns the target Thyrotropin receptor (Homo sapiens) (UniProt P16473). Briefly: qHTS assay to identify small molecule agonists of the thyroid stimulating hormone receptor (TSHR) signaling pathway (AID 1224843; calls by dose curve; also: nearly all actives have a fitted effect of over 45% in size). The method, boiled down:
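TSHR-HEK293 cells in agonist mode, 30 min room-temperature step, then cAMP measured by competitive HTRF (cAMP-d2 with anti-cAMP cryptate) after 1 h at room temperature. Tested at 15 concentrations in triplicate.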

The nature of experiment [7]: qHTS assay to identify small molecule agonists of the hypoxia (HIF-1) signaling pathway - cell viability counter screen (AID 1224844; calls by dose curve; also: nearly all actives have a fitted effect of over 50% in size; also: potency is read from the fitted curve at half-maximal effect). The method, boiled down: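 Cells (HRE-bla ME-180, 2,000 per well) sat 5 hrs at 37C, got compound for 17 hrs, were read for CCF4-AM FRET, and were finally lysed with CellTiter-Glo for a 30 min room-temperature luminescence read.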
Experiment [8] is described as follows: qHTS assay to identify small molecule agonists of H2AX (AID 1224845; active = well fitted activation curve with a large enough effect in the signal ratio in the repeat runs, not every such curve was filed as active; the % refers to the signal ratio). The method, boiled down: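 Wild-type CHO-K1 cells, plated overnight, exposed 3hr at 37C to 15 concentrations (0.76% DMSO final). Lysed, then HTRF anti-pH2AX (S139) cryptate and anti-H2AX-d2 antibodies, 24 hr room temperature; 665/620 nm emission read.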
Experiment [9] can be described thus: qHTS assay to identify small molecule agonists of the hypoxia (HIF-1) signaling pathway (AID 1224846; active = well fitted activation curve with a large enough effect in the signal ratio in the repeat runs, not every such curve was filed as active; the % refers to the signal ratio). The method, boiled down: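 A low-serum medium (0.5% dialyzed FBS) holding 2,000 HRE-bla ME-180 cells per well is preincubated for 5 hrs, dosed with compounds by pintool, and kept a further 17 hrs at 37C, 5% CO2 before CCF4-AM FRET detection of beta-lactamase.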

Experiment [10] in a line: qHTS assay to identify small molecule agonists of H2AX - cell viability counter screen (AID 1224847; calls by dose curve; also: nearly all actives have a fitted effect of over 30% in size; also: potency is read from the fitted curve at half-maximal effect). In outline: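 Wild-type CHO-K1 cells (10% FBS medium) were plated overnight at 37C, exposed to compounds at 15 concentrations for 3 hr at 37C (0.76% DMSO final), and viability was read as CellTiter-Glo luminescence after 30 min at room temperature.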
Experiment [11] can be described thus: qHTS RealTime-Glo MT Cell Viability Assay in HepG2 cells - 24 hour (AID 1224867). Also: nearly all actives have a fitted effect of over 50% in size. In outline:
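Luminescence read-out: viable HepG2 cells reduce a prosubstrate to a NanoLuc substrate, giving a signal proportional to live cell number. Reads taken at 0, 8, 16, 24, 32 and 40 h of compound exposure at 37 C.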

A short description of experiment [12]: qHTS RealTime-Glo MT Cell Viability Assay in HEK293 cells - 32 hour (AID 1224868). Also: nearly all actives have a fitted effect of over 50% in size. Also: potency is read from the fitted curve at half-maximal effect. The method, boiled down: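 Nonlytic real-time viability readout: viable cells convert prosubstrate to NanoLuc substrate, giving luminescence proportional to live cell number. HEK293, 600 cells/well, compound added after 5 h, continuous culture at 37 C.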
Experiment [13] in a line: A CellTox Green Cytotoxicity Assay to monitor cytotoxicity in HEK293 cells - 0 hour (AID 1224869). Also: nearly all actives have a fitted effect of over 50% in size. Also: potency is read from the fitted curve at half-maximal effect. In outline: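 Fluorescence intensity, read at 0, 8, 16, 24, 32 and 40 h of compound treatment, reflected dye binding to DNA of dead HEK293 cells; compounds (23 nL, DMSO) were added 5 h after plating cells with reagent.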
A short description of experiment [14]: qHTS assay to identify small molecule antagonists of the constitutive androstane receptor (CAR) signaling pathway - cell viability counter screen (AID 1224837). Also: nearly all actives have a fitted effect of over 45% in size. In outline: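 Counter screen run in HepG2-CYP2B6-hCAR cells: 4 hr settle, compound titration (15 concentrations) with 50 nM CITCO, 23 hr at 37 C/5% CO2, CellTiter-Fluor fluorescence.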
Experiment [15] in a line: qHTS assay to identify small molecule agonists of the constitutive androstane receptor (CAR) signaling pathway - cell viability counter screen (AID 1224836). Also: nearly all actives have a fitted effect of over 45% in size. In outline:
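HepG2 cells stably carrying hCAR and a CYP2B6-2.2kb reporter were plated 4 h, then given compounds at 15 concentrations plus PK11195 (final 0.75 uM). After 23 h at 37 C, viability was read by CellTiter-Fluor fluorescence.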

The nature of experiment [16]: qHTS assay to identify small molecule antagonists of the estrogen related receptor signaling pathway with the pleiotropic PPARgamma coactivator (PGC) from Tox21 10K library (AID 1224841; call rule not given here; also: potency is read from the fitted curve at half-maximal effect). In outline: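 qHTS antagonist format: PGC/ERR cells, 2k/well, compound in DMSO by pin transfer after 6 h attachment, 18 h treatment at 37 C, One-Glo luminescence read at 30 min.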

The nature of experiment [17]: qHTS assay to identify small molecule agonists of the estrogen related receptor signaling pathway with the pleiotropic PPARgamma coactivator (PGC) from Tox21 10K library (AID 1224842). Also: nearly all actives have a fitted effect of over 15% in size. The method, boiled down:
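PGC/ERR reporter cell line, 2,000 cells per well, incubated 6 h at 37 C before 23 nL compound in DMSO was added. After 18 h at 37 C, One-Glo luminescence read following 30 min at room temperature.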

Experiment [18] in a line: qHTS assay to identify small molecule antagonists of the estrogen related receptor (ERR) signaling pathway from Tox21 library (AID 1224848). Also: nearly all actives have a fitted effect of over 50% in size. Also: potency is read from the fitted curve at half-maximal effect. The method, boiled down:
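ERR reporter cell line (from NTP) seeded 2,000 cells/well, rested 6 h at 37 C/5% CO2, then pin-dosed with compounds in DMSO. After 18 h at 37 C, ONE-Glo added; luminescence read after 30 min at room temperature.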

Experiment [19] can be described thus: qHTS assay to identify small molecule agonists of the estrogen related receptor (ERR) signaling pathway from Tox21 library (AID 1224849; calls by dose curve; also: nearly all actives have a fitted effect of over 15% in size). To be noted: ERR reporter cell line, ONE-Glo luciferase, 18 h; at 92.4 µM (top of the series). In outline:
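Screening used an NTP-provided ERR luciferase cell line. Compounds in DMSO were added 6 h after seeding and left 18 h at 37 C before a 30 min ONE-Glo step and luminescence reading.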

Each structure is given as a SMILES string. Values joined by “and” are separate entries in the source; they are usually repeats but may differ in a detail not shown here. Equal entries are not always repeated. Records with an inconclusive call do not appear. More than one record can exist for a structure, and the calls need not agree. Active and inactive are the calls of the source. Unless noted, calls follow the shape of the dose curve; as a rule, active = well fitted curve in the direction sought with a large enough effect in the repeat runs; inconclusive = weak or mixed curves; inactive = no such curve, though single readings can be large; an effect the other way counts as inactive or inconclusive.
% is scaled to controls: 0 for no effect and ±100 for the full control effect.

Thyrotropin receptor (Homo sapiens), sequence (P16473 whole entry, looked up): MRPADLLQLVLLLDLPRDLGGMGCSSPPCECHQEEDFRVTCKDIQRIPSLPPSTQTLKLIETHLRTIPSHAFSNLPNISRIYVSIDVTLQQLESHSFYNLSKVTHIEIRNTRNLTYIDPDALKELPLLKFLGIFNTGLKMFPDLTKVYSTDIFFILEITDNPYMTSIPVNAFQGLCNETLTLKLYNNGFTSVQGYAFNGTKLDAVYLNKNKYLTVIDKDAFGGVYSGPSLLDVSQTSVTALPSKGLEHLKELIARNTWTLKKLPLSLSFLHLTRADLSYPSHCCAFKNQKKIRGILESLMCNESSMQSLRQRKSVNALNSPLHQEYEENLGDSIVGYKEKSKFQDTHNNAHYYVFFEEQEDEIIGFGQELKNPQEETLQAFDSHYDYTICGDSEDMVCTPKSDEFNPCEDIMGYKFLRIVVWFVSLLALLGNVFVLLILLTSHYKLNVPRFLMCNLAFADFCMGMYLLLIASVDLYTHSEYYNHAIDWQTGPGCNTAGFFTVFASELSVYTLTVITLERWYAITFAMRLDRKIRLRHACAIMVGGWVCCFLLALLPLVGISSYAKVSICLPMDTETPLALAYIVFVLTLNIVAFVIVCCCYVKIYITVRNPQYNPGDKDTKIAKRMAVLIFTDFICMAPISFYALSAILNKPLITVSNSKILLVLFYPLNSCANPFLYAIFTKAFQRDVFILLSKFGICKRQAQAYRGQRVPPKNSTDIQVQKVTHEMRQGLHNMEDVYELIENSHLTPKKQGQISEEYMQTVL
Luciferin 4-monooxygenase (Photinus pyralis), sequence (P08659 whole entry, looked up): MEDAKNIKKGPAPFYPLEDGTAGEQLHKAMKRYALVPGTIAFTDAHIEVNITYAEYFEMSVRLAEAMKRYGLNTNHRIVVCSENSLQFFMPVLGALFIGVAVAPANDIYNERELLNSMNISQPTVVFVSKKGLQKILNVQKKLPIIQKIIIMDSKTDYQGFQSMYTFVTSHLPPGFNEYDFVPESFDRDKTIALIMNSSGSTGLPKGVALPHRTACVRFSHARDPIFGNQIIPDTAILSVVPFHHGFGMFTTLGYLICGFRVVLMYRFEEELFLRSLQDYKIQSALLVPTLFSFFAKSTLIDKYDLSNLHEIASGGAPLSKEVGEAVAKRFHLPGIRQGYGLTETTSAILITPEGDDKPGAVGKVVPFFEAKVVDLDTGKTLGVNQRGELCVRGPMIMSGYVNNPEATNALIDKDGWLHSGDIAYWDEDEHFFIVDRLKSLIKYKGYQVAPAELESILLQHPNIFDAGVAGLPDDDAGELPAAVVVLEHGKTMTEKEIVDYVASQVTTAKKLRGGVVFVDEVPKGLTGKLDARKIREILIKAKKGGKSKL

With `COC(=O)c1ccc(C(=O)OC)cc1`, the Potency was 24.7 µM (active) and inactive in experiment [1]; 32.1 µM (active) and inactive in [2]; 6.95 µM (active) and inactive in experiment [3]; 24.7 µM (active) and inactive in [5]; 4.96 µM (active) and inactive in experiment [7]; 39.4 µM (active) and inactive in [12]. The Potency result in experiment [4], in experiment [6], in experiment [8], in experiment [10], in experiment [11] and in experiment [13] was “inactive” throughout. In addition, the compound was classed as inactive in experiment [9].
Turning to `O=C1N=C(O)CN1/N=C/c1ccc(-c2ccc([N+](=O)[O-])cc2)o1`, the Potency was 43.3 µM (active) and 26.6 µM (active) in experiment [1]; 48.6 µM (active) and inactive in experiment [5]. Moreover, the Potency entry in experiment [14], in experiment [3], in [4], in experiment [6], in experiment [7] and in experiment [8] was “inactive” in each case. The Potency entry in experiment [10], in experiment [11] and in [12] was “inactive” each time.
Consider `O=[N+]([O-])c1cc(N(CCO)CCO)ccc1NCCO`, for which the Potency in [1] is 48.5 µM (active); in experiment [2], 28.2 µM (active) and 39.9 µM (active); in [10], 50.4 µM (active) and 50.5 µM (active). In addition, the Potency result in experiment [14], in [5], in experiment [7], in [11], in experiment [12] and in experiment [13] was “inactive” in each case. Besides, the compound was called inactive in experiment [9].
On to `CC(C)Cc1ccccc1`, for which the Potency result in experiment [1], in experiment [2], in [15], in experiment [14], in experiment [5] and in experiment [6] was “inactive” throughout. For the same compound, the Potency result in experiment [7], in [8], in [10], in experiment [11], in experiment [12] and in experiment [13] was “inactive” each time. Besides, the outcome in experiment [9] was inactive.
Turning to `CCCCC(CC)COC(=O)CCCCCCCC(=O)OCC(CC)CCCC` (configuration not stated), the Potency is 17.2 µM (active) and inactive in experiment [1]; 24.3 µM (active) and inactive in experiment [3]; 8.63 µM (active) and inactive in experiment [5]; 24.3 µM (active) and inactive in experiment [16]; 7.7 µM (active) and inactive in [18]; 6.17 µM (active) and inactive in [12]. The Potency in [13] is 54.9 µM (active) and inactive. Moreover, the Potency entry in [2], in experiment [4], in experiment [17], in [6], in experiment [7] and in experiment [8] was “inactive” in each case. Further, the Potency entry in experiment [10] and in experiment [11] was “inactive” throughout. In addition, the outcome in [9] was inactive.
As to `CC(C)(C)C1CCC(O)CC1` (configuration not stated), the Potency result in experiment [1], in experiment [15], in [14], in experiment [3], in experiment [4] and in [5] was “inactive” in each case. In addition, the Potency result in experiment [6], in experiment [7], in [8], in experiment [10], in experiment [11] and in experiment [12] was “inactive” each time. The Potency result in [13] was “inactive”. In addition, the compound was classed as inactive in experiment [9].
In the case of `Clc1cc(Cl)c(Cl)cc1Cl`, the Potency entry in experiment [1], in [2], in experiment [15], in experiment [14], in experiment [5] and in experiment [16] was “inactive” in each case. For the same compound, the Potency entry in [17], in experiment [7], in [8], in experiment [10], in experiment [18] and in [11] was “inactive” each time. Besides, in experiment [12], the Potency result is “inactive”. Also, in experiment [9], the call was inactive.
For the compound `Cc1cc(NS(=O)(=O)c2ccc(N)cc2)no1`, the Potency result in [1], in experiment [15], in experiment [14], in [3], in experiment [4] and in experiment [5] was “inactive” in each case. Further, the Potency entry in [6], in experiment [7], in [10], in [11], in [12] and in [13] was “inactive” throughout.
On to `Oc1c(Cl)cc(Cl)c(Cl)c1Cl`, for which the Potency entry in [1], in experiment [2], in [15], in [14], in experiment [5] and in experiment [17] was “inactive” each time. In addition, the Potency result in experiment [6], in experiment [7] and in experiment [11] was “inactive” each time. In addition, the Potency in [16] is 59.8 µM (active) and 54.5 µM (active); in experiment [10], 111 µM (active); in experiment [18], 53.3 µM (active) and 48.6 µM (active). Also, the compound was called inactive in [9]. For the same compound, the activity change, positive = activation in [19] was -46.5% (inactive) and -37.8% (inactive).
